From article PMC4081100, “A DNA-binding-site landscape and regulatory network analysis for NAC transcription factors in Arabidopsis thaliana”

Assays:
Assay in all cases: universal protein binding microarray (PBM); transcription factors of Arabidopsis thaliana; high values mean tight binding
GST-ANAC092(1-176) = target: T1, GST-ANAC092(1-176) (Arabidopsis thaliana, UniProt Q9FKA0 1-176); details: protein: recombinant; tags: GST; chain copies: 2; dsDNA, one strand shown
T1 sequence: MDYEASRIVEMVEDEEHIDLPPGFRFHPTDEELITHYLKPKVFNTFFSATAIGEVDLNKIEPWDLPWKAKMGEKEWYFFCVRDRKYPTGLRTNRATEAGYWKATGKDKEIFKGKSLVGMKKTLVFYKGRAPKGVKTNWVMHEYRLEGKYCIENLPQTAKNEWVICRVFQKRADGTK
Outline: (§1)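 GST-tagged proteins (NAC-domain, full-length or DNA-binding-domain) were induced in cells, with zinc acetate supplied for zinc-finger proteins, then purified on glutathione–Sepharose 4B. Each was tested in duplicate at 200 to 500 nM final on custom all-10-mer Agilent 4 × 180K arrays rendered double-stranded by primer extension. The binding value is the normalised enrichment score (E-score) across gapped and ungapped 8-mers.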

GST-NTL6(1-168) = GST-NTL6(1-168) (Arabidopsis thaliana, UniProt Q9SCK6 1-168); details: protein: recombinant; tags: GST; chain copies: 2; dsDNA, one strand shown
GST-NTL6(1-168), sequence (Q9SCK6 1-168): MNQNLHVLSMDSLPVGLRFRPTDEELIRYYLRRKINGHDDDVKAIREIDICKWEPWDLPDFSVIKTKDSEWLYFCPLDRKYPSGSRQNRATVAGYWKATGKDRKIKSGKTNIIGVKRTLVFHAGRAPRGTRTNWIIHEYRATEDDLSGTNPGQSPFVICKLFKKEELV
Outline: as §1

GST-ANAC019 NAC domain = target: T2, GST-ANAC019 NAC domain (Arabidopsis thaliana, UniProt Q9C932 14-162); details: protein: recombinant; tags: GST; chain copies: 2; dsDNA, one strand shown
T2 sequence: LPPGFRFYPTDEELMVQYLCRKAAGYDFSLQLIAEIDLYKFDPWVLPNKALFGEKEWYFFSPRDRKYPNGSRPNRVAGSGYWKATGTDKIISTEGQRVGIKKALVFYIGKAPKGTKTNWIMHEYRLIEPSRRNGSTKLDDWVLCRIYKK
Outline: as §1

GST-ANAC055(1-171) = target: T3, GST-ANAC055(1-171) (Arabidopsis thaliana, UniProt Q9LDY8 1-171); details: protein: recombinant; tags: GST; chain copies: 2; dsDNA, one strand shown
T3 sequence: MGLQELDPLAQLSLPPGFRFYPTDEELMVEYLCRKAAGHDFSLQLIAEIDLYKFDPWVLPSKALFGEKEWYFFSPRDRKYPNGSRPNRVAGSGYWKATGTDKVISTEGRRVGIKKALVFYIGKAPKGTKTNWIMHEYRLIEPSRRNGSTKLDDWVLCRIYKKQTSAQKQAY
Outline: as §1

GST-ATAF1 NAC domain = target: T4, GST-ATAF1 NAC domain (Arabidopsis thaliana, UniProt Q39013 7-158); details: protein: recombinant; tags: GST; chain copies: 2; dsDNA, one strand shown
T4 sequence: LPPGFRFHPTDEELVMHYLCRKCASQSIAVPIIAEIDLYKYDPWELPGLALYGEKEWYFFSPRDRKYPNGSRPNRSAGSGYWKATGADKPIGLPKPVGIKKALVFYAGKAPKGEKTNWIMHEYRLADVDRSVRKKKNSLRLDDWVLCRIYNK
Outline: as §1

[1] = target: T5, GST-ANAC092(1-285) full length (Arabidopsis thaliana, UniProt Q9FKA0 1-285); details: protein: recombinant; tags: GST; chain copies: 2; dsDNA, one strand shown
T5 sequence: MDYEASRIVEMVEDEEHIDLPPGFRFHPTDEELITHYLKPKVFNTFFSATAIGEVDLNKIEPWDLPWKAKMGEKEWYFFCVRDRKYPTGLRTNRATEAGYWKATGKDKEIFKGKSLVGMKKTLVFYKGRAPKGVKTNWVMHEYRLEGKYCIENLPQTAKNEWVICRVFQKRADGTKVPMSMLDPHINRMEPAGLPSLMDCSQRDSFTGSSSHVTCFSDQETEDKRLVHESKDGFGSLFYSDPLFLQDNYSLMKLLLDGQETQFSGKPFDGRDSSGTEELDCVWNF
Outline: as §1

GST-NAP(1-166) = target: T6, GST-NAP(1-166) (Arabidopsis thaliana, UniProt O49255 1-166); details: protein: recombinant; tags: GST; chain copies: 2; dsDNA, one strand shown
T6 sequence: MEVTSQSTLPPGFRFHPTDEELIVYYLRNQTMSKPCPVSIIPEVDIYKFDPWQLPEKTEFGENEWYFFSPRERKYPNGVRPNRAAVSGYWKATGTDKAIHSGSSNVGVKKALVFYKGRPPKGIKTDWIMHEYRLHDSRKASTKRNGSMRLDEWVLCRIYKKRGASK
Outline: as §1

GST-NST2(1-184) = target: T7, GST-NST2(1-184) (Arabidopsis thaliana, UniProt Q9M274 1-184); details: protein: recombinant; tags: GST; chain copies: 2; dsDNA, one strand shown
T7 sequence: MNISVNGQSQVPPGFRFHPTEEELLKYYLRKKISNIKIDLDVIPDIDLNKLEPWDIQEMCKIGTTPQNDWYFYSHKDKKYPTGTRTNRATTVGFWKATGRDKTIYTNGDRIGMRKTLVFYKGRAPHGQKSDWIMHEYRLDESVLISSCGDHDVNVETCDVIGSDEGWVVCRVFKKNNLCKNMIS
Outline: as §1

GST-NTL8 NAC domain = target: T8, GST-NTL8 NAC domain (Arabidopsis thaliana, UniProt Q9XIN7 14-156); details: protein: recombinant; tags: GST; chain copies: 2; dsDNA, one strand shown
T8 sequence: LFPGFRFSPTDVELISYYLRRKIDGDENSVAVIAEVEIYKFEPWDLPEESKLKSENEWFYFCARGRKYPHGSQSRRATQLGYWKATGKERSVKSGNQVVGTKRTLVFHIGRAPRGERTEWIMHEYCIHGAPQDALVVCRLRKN
Outline: as §1

GST-SND1(1-203) = target: T9, GST-SND1(1-203) (Arabidopsis thaliana, UniProt Q9LPI7 1-203); details: protein: recombinant; tags: GST; chain copies: 2; dsDNA, one strand shown
T9 sequence: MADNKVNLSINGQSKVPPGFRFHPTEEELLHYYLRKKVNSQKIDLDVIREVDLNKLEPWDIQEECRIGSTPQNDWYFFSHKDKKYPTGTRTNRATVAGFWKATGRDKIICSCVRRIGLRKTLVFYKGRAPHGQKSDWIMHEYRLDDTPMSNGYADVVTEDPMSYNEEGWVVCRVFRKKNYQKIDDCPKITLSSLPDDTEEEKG
Outline: as §1

GST-VND3 NAC domain = target: T10, GST-VND3 NAC domain (Arabidopsis thaliana, UniProt Q9FH59 12-162); details: protein: recombinant; tags: GST; chain copies: 2; dsDNA, one strand shown
T10 sequence: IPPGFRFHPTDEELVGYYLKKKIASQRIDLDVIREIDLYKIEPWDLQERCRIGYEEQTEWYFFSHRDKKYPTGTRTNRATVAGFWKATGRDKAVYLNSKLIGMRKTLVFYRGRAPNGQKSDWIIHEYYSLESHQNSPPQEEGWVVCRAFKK
Outline: as §1

GST-VND7 NAC domain = target: T11, GST-VND7 NAC domain (Arabidopsis thaliana, UniProt Q9C8W9 9-158); details: protein: recombinant; tags: GST; chain copies: 2; dsDNA, one strand shown
T11 sequence: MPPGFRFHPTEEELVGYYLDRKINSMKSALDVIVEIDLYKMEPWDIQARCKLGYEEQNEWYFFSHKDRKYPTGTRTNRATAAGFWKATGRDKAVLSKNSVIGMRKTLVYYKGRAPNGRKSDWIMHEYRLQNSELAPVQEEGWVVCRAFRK
Outline: as §1

GST-WRKY1(266-371) = GST-WRKY1(266-371) (Arabidopsis thaliana, UniProt Q9SI37 266-371); details: protein: recombinant; tags: GST; dsDNA, one strand shown
GST-WRKY1(266-371), sequence (Q9SI37 266-371): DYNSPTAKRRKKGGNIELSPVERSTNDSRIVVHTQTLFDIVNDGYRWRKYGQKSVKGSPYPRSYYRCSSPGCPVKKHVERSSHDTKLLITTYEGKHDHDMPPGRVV
Outline: as §1

| Sequence | binding signal (GST-ANAC092(1-176)) [E-score] | binding signal (GST-NTL6(1-168)) [E-score] | binding signal (GST-ANAC019 NAC domain) [E-score] | binding signal (GST-ANAC055(1-171)) [E-score] | binding signal (GST-ATAF1 NAC domain) [E-score] | binding signal [1] [E-score] | binding signal (GST-NAP(1-166)) [E-score] | binding signal (GST-NST2(1-184)) [E-score] | binding signal (GST-NTL8 NAC domain) [E-score] | binding signal (GST-SND1(1-203)) [E-score] | binding signal (GST-VND3 NAC domain) [E-score] | binding signal (GST-VND7 NAC domain) [E-score] | binding signal (GST-WRKY1(266-371)) [E-score] |
| --- | --- | --- | --- | --- | --- | --- | --- | --- | --- | --- | --- | --- | --- |
| CTTACTTA | 0.205 | 0.454 | 0.164 | 0.137 | 0.154 | 0.276 | 0.111 | 0.221 | 0.208 | 0.317 | 0.209 | 0.106 | 0.235 |
| TTACGGAA | 0.266 | 0.151 | 0.455 | 0.402 | 0.404 | 0.354 | 0.413 | 0.199 | 0.128 | 0.405 | 0.442 | 0.391 | 0.126 |
| ATACGTCA | 0.412 |  | 0.251 | 0.267 | 0.345 | 0.435 | 0.373 | 0.183 |  | 0.298 | 0.337 | 0.322 | 0.196 |
| GTACGGCA | 0.395 |  | 0.451 | 0.362 | 0.385 | 0.439 | 0.342 | 0.178 |  | 0.236 | 0.424 | 0.425 | 0.0953 |
| TCACGTCA | 0.429 |  | 0.38 | 0.354 | 0.321 | 0.429 | 0.329 | 0.188 |  | 0.343 | 0.322 | 0.367 | 0.292 |
| ACACGTCT | 0.422 |  | 0.459 | 0.405 | 0.393 | 0.425 | 0.346 | 0.168 |  | 0.174 | 0.396 | 0.421 | 0.114 |
| ACAAGTCA | 0.0976 | 0.0563 |  |  |  | 0.276 | 0.146 | 0.0664 | 0.0517 | 0.114 | 0.0796 | 0.0869 | 0.43 |
